POLB inh: inhibitors of human DNA polymerase beta; P06746; Pol beta primer extension/strand displacement, fluorescence kinetic; Potency, µM (series often up to 114 µM), hits mostly inhibitors; 340,000 tested, 1.3% active
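Kinetic readout of DNA synthesis with strand displacement by Pol beta. Compound and 10 nM enzyme sit 15 min at room temperature; 50 nM substrate starts the reaction, read immediately and at 10 min.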
Pol iota inh: blocks human DNA polymerase iota activity | Pol iota fluorescent replication assay, 10 min | 390,000 tested, 1% active | Q9UNA4 | Potency, µM (series often up to 115 µM), actives largely listed as inhibitors
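Pol iota at 10 nM preincubated 15 min with compounds at room temperature; reaction started with fluorescent substrate, 50 nM final. Fluorescence read kinetically at 0 and 10 min; buffer-only wells as negative control.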
POLK inh: inhibitors of human DNA polymerase kappa; 400,000 tested, 0.53% active; AID 588579; Potency, µM (series often up to 107 µM), hits mostly inhibitors; Q9UBT6; purified Pol kappa, fluorescent DNA synthesis assay, 10 min
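Kinetic fluorescence readout at 0 and 10 min followed reaction start with substrate at 50 nM final. Beforehand, enzyme (10 nM Pol kappa) stood 15 min with compound at room temperature; buffer-only wells were negative controls.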
WRN helicase inh: inhibitors of human WRN helicase | Q14191 | WRN helicase unwinding, fluorescent forked duplex, kinetic | Potency, µM (highest dose often 114 µM), hits mostly inhibitors | 360,000 tested, 0.46% active; further: nearly all actives have a fitted effect of over 55% in size
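WRN at 20 nM final was preincubated with compound for 15 min at room temperature; reaction started with 100 nM forked duplex oligonucleotide carrying fluorophore and quencher plus 2 mM ATP (final). Unwinding followed kinetically by red fluorescence (ex 525/em 598 nm).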
FEN1 inhibitor: blocks human flap endonuclease 1; P39748; 390,000 tested, 0.35% active; AID 588795; Potency, µM (series often up to 114 µM), usual class: inhibitors; Recombinant FEN1 flap cleavage, fluorescence, 15 min; further: nearly all actives have a fitted effect of over 65% in size
Target sequence (P39748 whole entry, looked up): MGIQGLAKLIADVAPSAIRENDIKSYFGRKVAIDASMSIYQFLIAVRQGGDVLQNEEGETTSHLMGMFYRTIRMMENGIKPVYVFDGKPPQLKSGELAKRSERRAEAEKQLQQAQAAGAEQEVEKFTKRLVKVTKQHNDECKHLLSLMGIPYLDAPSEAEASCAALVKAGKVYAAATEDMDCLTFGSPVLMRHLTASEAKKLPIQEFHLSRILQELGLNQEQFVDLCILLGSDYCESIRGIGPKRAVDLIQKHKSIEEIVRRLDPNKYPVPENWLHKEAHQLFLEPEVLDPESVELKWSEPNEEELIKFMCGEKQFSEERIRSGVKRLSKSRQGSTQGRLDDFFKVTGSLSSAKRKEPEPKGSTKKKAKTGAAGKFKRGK
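FEN1 at 10 nM preincubated with compounds 15 min at room temperature, then flap DNA substrate added at 50 nM final. Signal read at 0 and 15 min; concentration-response fitted with four-parameter Hill equation.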
Pol eta inh: inhibitors of human DNA polymerase eta; recombinant Pol eta, fluorescent DNA replication assay; Potency, µM (highest dose often 114 µM), most hits filed as inhibitors; 390,000 tested, 1.2% active
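Pol eta at 10 nM preincubated with compounds 15 min at room temperature; reaction started with fluorescent substrate (50 nM final) and read kinetically at 0 and 10 min.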
Large screens that a line does not name were inactive. In the library only some 2.4% were active in any assay of this set; here they are far more common. The call rests on the fitted dose curve; in most records, active means well fitted curve in the direction sought with a large enough effect; inconclusive means small, poorly fitted or top-dose-only effect, or another doubt; inactive means no such curve, though single readings can be large; an effect the other way counts as inactive or inconclusive.

O=c1c(-c2ccccc2)nc2cnc(Nc3ccccc3)nc2n1Cc1cccs1	none (no result: POLB inh, Pol iota inh, WRN helicase inh, FEN1 inhibitor, Pol eta inh)
COc1ccc(-c2ccc(=O)n(CC(=O)NCc3ccco3)n2)cc1	POLB inh 50µM, Pol iota inh inconclusive, Pol eta inh inconclusive
Cc1ccc(NC(=O)c2cc(S(=O)(=O)N3CCCCC3)c[nH]2)cc1N(C)C	none (no result: WRN helicase inh)
COc1ccc(COC[C@H](C)[C@H](O[Si](C)(C)C)[C@@H](C)[C@H]2OC(=O)[C@H]2C)cc1	Pol iota inh inconclusive, POLK inh inconclusive (no result: POLB inh, WRN helicase inh, Pol eta inh)
Cc1ccc(S(=O)(=O)c2nnn3c2nc(NC2CCN(Cc4ccccc4)CC2)c2ccccc23)cc1C	Pol iota inh 44.7µM, POLK inh inconclusive
O=C(Nc1nnc(SCc2cc(=O)n3cc(Cl)ccc3n2)s1)c1cccc(F)c1	none (no result: WRN helicase inh)
O=C(c1cc2ncc(Br)cn2n1)N1CCN(C(=O)c2ccco2)CC1	POLB inh inconclusive, Pol iota inh inconclusive, WRN helicase inh inconclusive, Pol eta inh 13µM
CCOC(=O)c1sc2nc3c(SCC(=O)O)cc(C(=O)c4ccccc4O)cn3c(=O)c2c1C	POLB inh 3.2µM, Pol iota inh inconclusive, FEN1 inhibitor inconclusive, Pol eta inh inconclusive
c1ccc(Nc2nc(-c3ccc4c(c3)OCO4)nc3ccccc23)cc1	none (no result: POLB inh, Pol iota inh, WRN helicase inh, FEN1 inhibitor, Pol eta inh)
COc1cc(OC)c(OC)cc1CNc1sc2c(c1C(=O)Nc1ccccc1OC)CCC2	none (no result: WRN helicase inh)
O=C1c2c(O)cc(O)cc2O[C@H](c2ccc(O)c(O)c2)[C@H]1O	POLB inh 3.2µM, Pol iota inh 79µM, POLK inh inconclusive, FEN1 inhibitor inconclusive
CCOc1ccc(-n2c(C)cc(/C=N/NC(=O)C(N)=O)c2C)cc1	none
CC1Cc2ccccc2N1C(=O)COC(=O)c1ccc([N+](=O)[O-])o1 (stereo not given)	Pol iota inh inconclusive, FEN1 inhibitor 28µM, Pol eta inh inconclusive (no result: POLB inh)
CCOC(=O)C1=C(C)NC(=O)NC1c1ccc(C)o1 (stereo not given)	Pol iota inh 56µM, POLK inh inconclusive, Pol eta inh inconclusive
O=C1c2cccc3cccc(c23)C(=O)C1(O)O	WRN helicase inh 20µM, FEN1 inhibitor 1µM (no result: POLB inh)
COCc1c(Br)c(C)nc(OCC(=O)N/N=C/c2ccco2)c1C#N	POLB inh 18µM, Pol iota inh inconclusive
FC(F)(F)c1cccc(N2CCC(N=CN3CCCCCC3)=N2)c1	Pol eta inh 89µM
CC(C)[C@@H]1NC(=O)[C@H](CCCCN)NC(=O)[C@@H](Cc2c[nH]c3ccccc23)NC(=O)[C@H](Cc2ccc(O)cc2)NC(=O)[C@@H](NC(=O)[C@H](N)Cc2ccccc2)CSSC[C@@H](C(=O)N[C@@H](Cc2c[nH]c3ccccc23)C(N)=O)NC1=O	none (no result: POLB inh, Pol iota inh, WRN helicase inh, FEN1 inhibitor, Pol eta inh)
COc1ccc(Oc2ncc3ncc(=O)n(Cc4cccc(OC)c4)c3n2)cc1	none (no result: POLB inh, Pol iota inh, WRN helicase inh, FEN1 inhibitor, Pol eta inh)
COc1ccc(CCn2c(=N)c(C(=O)NCc3ccco3)cc3c(=O)n4ccccc4nc32)cc1OC	Pol iota inh 15.8µM, POLK inh inconclusive, Pol eta inh 44.7µM (no result: POLB inh)
N[C@@H](Cc1cc(CP(=O)(O)O)cc(-c2ccccc2Cl)c1)C(=O)O	POLK inh 21µM (no result: POLB inh, Pol iota inh, WRN helicase inh, FEN1 inhibitor, Pol eta inh)
COc1ccc(C)cc1NC(=O)CN1C(=O)CCc2cc(S(=O)(=O)N3CCOCC3)ccc21	none (no result: WRN helicase inh)
CCOC(=O)c1cnc(Cc2ccccc2)[nH]c1=O	none
CCn1nc(CC(=O)Nc2ccc(-n3cnnn3)c(OC)c2)c2ccccc2c1=O	POLB inh 32µM, Pol eta inh inconclusive
O=C1SC(SCc2ccccc2)=N/C1=C\c1ccc(C(=O)O)cc1	none
Cc1ccc(C)c(NC(=O)CN(CCc2ccccc2)S(=O)(=O)c2ccccc2)c1	Pol iota inh 79µM, FEN1 inhibitor 89µM (no result: WRN helicase inh)
O=C1CNC(=O)/C(=C/c2ccco2)N1	Pol iota inh inconclusive, POLK inh 79.4µM
CCOC(=O)N1CCc2c(sc(NCc3sccc3C)c2C(=O)Nc2ccccc2OCC)C1	none (no result: WRN helicase inh)
